Measurements taken from PubChem BioAssay AID1159580 (chemical genetic matrix, 2015).
Several values for one entry are separate records, joined by “and”; a condition that tells them apart may be missing. Equal entries are not always repeated. Screen size: about 5,500 compounds; about 2,000 (36%) were called active. Another 18% or so got no clear call; they are omitted. No stated cut-off is given here; in the data, active means normalized growth mostly below about 0.91 (no sharp cut-off); inconclusive means no clear call, values can overlap the other calls; inactive means mostly above about 0.92. The list shows a part of the results.

Test: chemical genetic growth profiling, strain panel (AID 1159580);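 further: tested at 20 µM; growth read once vehicle control cultures reached saturation at 30 °C; 1 = growth at the plate median or of vehicle wells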
Settings: S. cerevisiae deletion strains, growth OD

Measured: normalized growth

O=C(O)/C=C/C=C/c1ccccc1
0.967 (inactive) and 0.21 (active): locus YHR030C, strain SLT2, stronger effect = lower value
active: locus YAL021C, strain ccr4, stronger effect = lower value 0.827 | locus YAL026C, strain drs2, stronger effect = lower value 0.783 | locus YAL030W, strain snc1, stronger effect = lower value 0.826 | locus YBL061C, strain skt5, stronger effect = lower value 0.826 | locus YBR009C, strain hhf1, stronger effect = lower value 0.83 | locus YBR023C, strain chs3, stronger effect = lower value 0.811 | locus YBR171W, strain sec66, stronger effect = lower value 0.83 | locus YBR231C, strain swc5, stronger effect = lower value 0.804 | locus YBR279W, strain paf1, stronger effect = lower value 0.833 | locus YCL011C, strain gbp2, stronger effect = lower value 0.814 | locus YCL016C, strain dcc1, stronger effect = lower value 0.836 | locus YCL069W, strain vba3, stronger effect = lower value 0.789 | locus YCR088W, strain abp1, stronger effect = lower value 0.764 | locus YDL005C, strain med2, stronger effect = lower value 0.875 | locus YDL040C, strain nat1, stronger effect = lower value 0.861 | locus YDL185W, strain tfp1, stronger effect = lower value 0.818 | locus YDR001C, strain nth1, stronger effect = lower value 0.793 | locus YDR069C, strain doa4, stronger effect = lower value 0.863 | locus YDR137W, strain rgp1, stronger effect = lower value 0.539 | locus YDR159W, strain sac3, stronger effect = lower value 0.596 | locus YDR297W, strain sur2, stronger effect = lower value 0.816 | locus YDR318W, strain mcm21, stronger effect = lower value 0.91 | locus YDR334W, strain swr1, stronger effect = lower value 0.746 | locus YDR335W, strain msn5, stronger effect = lower value 0.766 | locus YDR392W, strain spt3, stronger effect = lower value 0.624 | locus YDR502C, strain sam2, stronger effect = lower value 0.914 | locus YEL003W, strain gim4, stronger effect = lower value 0.836 | locus YEL037C, strain rad23, stronger effect = lower value 0.816 | locus YEL061C, strain CIN8 (second series), stronger effect = lower value 0.763 | locus YER015W, strain faa2, stronger effect = lower value 0.866 | locus YER016W, strain bim1, stronger effect = lower value 0.816 | locus YER110C, stronger effect = lower value 0.887 | locus YER111C, strain swi4, stronger effect = lower value 0.774 | locus YER155C, strain BEM2 (second series), stronger effect = lower value 0.636 | locus YER155C, strain BEM2, stronger effect = lower value 0.899 | locus YFR010W, strain ubp6, stronger effect = lower value 0.803 | locus YGL078C, strain dbp3, stronger effect = lower value 0.806 | locus YGL086W, strain mad1, stronger effect = lower value 0.927 | locus YGL167C, strain pmr1, stronger effect = lower value 0.837 | locus YGL173C, strain kem1, stronger effect = lower value 0.804 | locus YGL227W, strain vid30, stronger effect = lower value 0.761 | locus YGL240W, strain doc1, stronger effect = lower value 0.629 | locus YGL253W, strain hxk2, stronger effect = lower value 0.772 | locus YGR252W, strain gcn5, stronger effect = lower value 0.727 | locus YHR013C, strain ard1, stronger effect = lower value 0.767 | locus YHR027C, strain rpn1, stronger effect = lower value 0.87 | locus YHR079C, strain IRE1, stronger effect = lower value 0.238 | locus YHR094C, strain hxt1, stronger effect = lower value 0.917 | locus YHR142W, strain chs7, stronger effect = lower value 0.713 | locus YIL125W, strain kgd1, stronger effect = lower value 0.786 | locus YIR030C, strain dcg1, stronger effect = lower value 0.914 | locus YJL092W, strain hpr5, stronger effect = lower value 0.79 | locus YJL095W, strain BCK1 (second series), stronger effect = lower value 0.847 | locus YJL115W, strain asf1, stronger effect = lower value 0.762 | locus YJL129C, strain trk1, stronger effect = lower value 0.629 | locus YJL154C, strain vps35, stronger effect = lower value 0.808 | locus YJL164C, strain tpk1, stronger effect = lower value 0.8 | locus YJL166W, strain qcr8, stronger effect = lower value 0.813 | locus YJL168C, strain set2, stronger effect = lower value 0.929 | locus YJL187C, strain SWE1, stronger effect = lower value 0.825
inactive: locus YBR021W, strain FUR4, stronger effect = lower value 0.862 | locus YBR229C, strain ROT2, stronger effect = lower value 0.983 | locus YCL029C, strain bik1, stronger effect = lower value 0.952 | locus YDL035C, strain GPR1, stronger effect = lower value 0.964 | locus YDL074C, strain BRE1, stronger effect = lower value 0.924 | locus YDL101C, strain DUN1, stronger effect = lower value 0.979 | locus YDL134C, strain PPH21, stronger effect = lower value 0.97 | locus YDL192W, strain arf1, stronger effect = lower value 0.922 | locus YDR101C, strain arx1, stronger effect = lower value 0.938 | locus YDR150W, strain NUM1, stronger effect = lower value 0.966 | locus YDR162C, strain NBP2, stronger effect = lower value 0.943 | locus YDR195W, strain ref2 1.01 | locus YDR388W, stronger effect = lower value 0.931 | locus YEL061C, strain CIN8, stronger effect = lower value 0.977 | locus YER167W, strain BCK2, stronger effect = lower value 0.974 | locus YGL248W, strain PDE1, stronger effect = lower value 0.973 | locus YGR135W, strain pre9, stronger effect = lower value 0.916 | locus YGR229C, strain SMI1, stronger effect = lower value 0.993 | locus YHR079C, strain IRE1 (second series), stronger effect = lower value 0.927 | locus YHR129C, strain ARP1, stronger effect = lower value 0.96 | locus YHR200W, strain rpn10, stronger effect = lower value 0.949 | locus YIL066C, strain RNR3, stronger effect = lower value 0.996 | locus YIL073C, strain SPO22, stronger effect = lower value 1.05 | locus YJL134W, strain LCB3, stronger effect = lower value 0.975 | locus YJL187C, strain SWE1 (second series), stronger effect = lower value 0.975 | locus YJR043C, strain POL32, stronger effect = lower value 0.968
0.985 (inactive) and 0.23 (active): locus YJL095W, strain BCK1, stronger effect = lower value
